PostGolgi yeast: growth inhibition of a yeast mutant, post-Golgi transport screen; post-Golgi transport phenotypic cell assay; inhibition, % at 10 µM; 0.9% of 98,000 active;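 also: yeast cells grown in 1536-well plates; yeast grown about 18 h at 30C before absorbance read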
TNAP act mid DEA: activates human TNAP at intermediate phosphate acceptor concentration; P05186; purified TNAP, CDP-star luminescence, 100 mM DEA, 30 min; stronger effect = higher value; scale: 0 levamisole-inhibited, 1 vehicle-only enzyme; activation factor at 20 µM; 64,000 tested, under 10 active; AID 813;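 active = activation factor of at least 2 at 20 µM, relative to controls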
Cav32 inh: human Cav3.2 channel inhibition, primary screen; Cav3.2-expressing cells, Fluo-4 calcium fluorescence FDSS; stronger effect = lower value; O95180; 4% of 100,000 active; AID 449739; B-score at 10 µM;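 active = single-dose well whose peak fluorescence ratio is a statistical outlier from its plate by either plate-standardised score or position-corrected B-score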
Smad3 inh: Smad3 (human) transcription factor binding inhibition | TR-FRET Smad3/Dy647-FoxH1 peptide binding, europium anti-His | inhibition, % at 25 µM | 0.29% of 88,000 active | P84022;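 active = compounds that reduce the energy-transfer binding signal between the protein and its labelled peptide by more than half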;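 also: 0% = Smad3 plus labelled peptide maximal FRET and 100% = peptide-only background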
PostGolgi ctrl: growth of the yeast control strain, post-Golgi counter-screen; efflux-deficient yeast background strain, growth absorbance A615, 16 h; 5% of 98,000 active; AID 738; inhibition, % at 10 µM
hDAT+cocaine: human DAT dopamine uptake with cocaine, either direction | LLC-PK1 hDAT cells, [14C]-dopamine uptake with cocaine IC80; actives deviate in either direction | B-score at 10 µM | 1.3% of 110,000 active;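 active = Z score or B-score, a plate-position-corrected score, falls beyond the plate's 99.7% confidence bounds, in either direction; inactive = both scores lie inside the 99.7% bounds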;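 also: scored against the spread of the other compound wells on the same plate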
An asterisk follows results filed as active. Sampled rows, rich in hits. Any-hit rate of the full collection: about 8.7%. Rule as the data show it, unless noted: active = inhibition above about 30%; inactive = the rest.

CC1(c2ccccc2)NC(=O)N(CC(=O)NC(=O)NCc2ccco2)C1=O (configuration not stated) was read as PostGolgi yeast 0, Cav32 inh -0.29, Smad3 inh -32, PostGolgi ctrl 3 and hDAT+cocaine -0.34.
Screening O=C(N/N=C/c1ccco1)c1cc(-c2ccccc2)n[nH]1 returned Cav32 inh -0.71, Smad3 inh 4 and hDAT+cocaine 1.1.
CCn1c(SCC(=O)N2CCCc3ccccc32)nnc1-c1ccco1 was read as PostGolgi yeast 49*, TNAP act mid DEA 1, Cav32 inh 1.2, Smad3 inh 16, PostGolgi ctrl 1 and hDAT+cocaine 1.1.
`O=S(=O)(Nc1nc(-c2sccc2Cl)cs1)c1cc(Cl)ccc1Cl` gave PostGolgi yeast -2, Cav32 inh -7.1*, PostGolgi ctrl 35* and hDAT+cocaine -0.042.
COCCOC(=O)c1[nH]c2c(c1C)C(=O)CC(c1cc(OC)ccc1OC)C2 (configuration not stated) was read as PostGolgi yeast 0, TNAP act mid DEA 0.9, Cav32 inh -0.00023, PostGolgi ctrl 3 and hDAT+cocaine -0.045.
Screening CC(C)Oc1ccc(OCCNC2CCCC2)cc1 returned PostGolgi yeast 0, Cav32 inh 0.6, PostGolgi ctrl 6 and hDAT+cocaine 0.056.
`Cc1cc(NC(=O)C2CC(c3ccccc3Cl)=NO2)no1` (configuration not stated) gave PostGolgi yeast -10, Cav32 inh -0.0094, Smad3 inh -5, PostGolgi ctrl 0 and hDAT+cocaine -1.3.
Cc1cccc(Cn2c(N3CCCCC3C)nc3c2c(=O)[nH]c(=O)n3C)c1 (configuration not stated) was read as PostGolgi yeast 1, TNAP act mid DEA 1, Cav32 inh -3.8*, Smad3 inh 7, PostGolgi ctrl 31* and hDAT+cocaine 1.2.
COc1ccc(CNC(=O)C(c2ccc(C)o2)N(C(=O)c2csnn2)c2ccc(C(C)C)cc2)cc1 (configuration not stated) was read as PostGolgi yeast 5, Cav32 inh -7.1*, Smad3 inh 12, PostGolgi ctrl 0 and hDAT+cocaine 1.1.
For COc1cc(CNc2cc(C)ccc2C)cc(OC)c1OC the results were PostGolgi yeast 10, TNAP act mid DEA 1, Cav32 inh -0.53, Smad3 inh -7, PostGolgi ctrl 0 and hDAT+cocaine -1.7.
`COC(=O)c1c(NC(=O)C2CCC2)sc(C(=O)N(C)C)c1C` gave PostGolgi yeast 2, TNAP act mid DEA 0.9, Cav32 inh -1.6, Smad3 inh 10, PostGolgi ctrl 3 and hDAT+cocaine 0.83.
`CCOC(=O)c1sc(NC(=O)c2ccccc2OC)nc1C` gave PostGolgi yeast -2, Cav32 inh 0.68, Smad3 inh 5, PostGolgi ctrl 42* and hDAT+cocaine -0.55.
For Cc1nc2ccccc2c2c1C(=O)N(C(C)C)C2=O the results were PostGolgi yeast 21, TNAP act mid DEA 1, Cav32 inh -0.45, Smad3 inh 3, PostGolgi ctrl 7 and hDAT+cocaine 0.13.
CCOc1ccc(NC(=O)CN(c2cccc(C(F)(F)F)c2)S(C)(=O)=O)cc1 was read as PostGolgi yeast -6, Cav32 inh -3.8*, Smad3 inh 0, PostGolgi ctrl 7 and hDAT+cocaine -0.15.
Screening O=C(Cn1c(=O)oc2cc(S(=O)(=O)N3CCCC3)ccc21)N1CCc2ccccc2C1 returned PostGolgi yeast 4, Cav32 inh -5.7*, Smad3 inh -21, PostGolgi ctrl -5 and hDAT+cocaine -0.072.
CCN(C(=O)Cc1ccc(Br)cc1)C1CCCCC1 was read as PostGolgi yeast 16, Cav32 inh -4.4*, Smad3 inh 7, PostGolgi ctrl 15 and hDAT+cocaine 0.43.
For CCN(CC)S(=O)(=O)c1cc(Br)c(C)cc1OC the results were PostGolgi yeast -14, TNAP act mid DEA 0.9, Smad3 inh 1, PostGolgi ctrl 33* and hDAT+cocaine -0.53.
C=CCNC(=S)Nc1ccccc1 was read as PostGolgi yeast -6, Cav32 inh 0.44, PostGolgi ctrl 10 and hDAT+cocaine -0.36.
O=C(c1ccco1)N(Cc1ccc([N+](=O)[O-])cc1)c1ccc(Br)cc1 was read as PostGolgi yeast 0, Cav32 inh -6.6*, PostGolgi ctrl 45* and hDAT+cocaine 2.9*.
For Cc1cccc(C)c1OCCCCn1cnc2ccccc2c1=O the results were PostGolgi yeast 5, Cav32 inh -1.5, PostGolgi ctrl 15 and hDAT+cocaine 1.5.

Compound activity (PubChem BioAssay)
